Assay outcomes from PubChem.
Most compounds without a hit are left out; they make up all but 4.4% or so of the library.
PfHsp90 set2: growth inhibition of yeast expressing Plasmodium Hsp90; S. cerevisiae expressing PfHsp90, BacTiter-Glo ATP, 48 h; yeast lacking PDR1 and PDR3 efflux regulators; inhibition, % at 9.4 µM; 310,000 tested, 0.32% active;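 active = every replicate shows inhibition above about 80%, whatever the replicate mean, limit read from the data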;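 also: 0% = DMSO neutral controls and 100% = 20 µM radicicol positive controls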
SKKanGAS inh: SKKanGAS growth inhibition | inhibition, % at 7.5 µM | 300,000 tested, 1.3% active | S. pyogenes SKKanGAS, kanamycin growth, BacTiter-Glo, 6 h;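 active = mean replicate score, as percent of positive control median, at least 50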;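 also: strain carries kanamycin resistance gene driven by streptokinase promoter and grows in 40 µg/ml kanamycin; loss of luminescence reflects streptokinase promoter inhibition or plain growth inhibition; 0% = median of DMSO wells and 100% = positive control at its reference dose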
TIM10 inh: TIM10 yeast growth inhibition | 330,000 tested, 1.4% active | S. cerevisiae TIM10 strain growth, BacTiter-Glo luminescence, 24 h | inhibition, % at 10 µM;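 active = inhibition of 40% or more at the single tested concentration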;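 also: wild-type TIM10 isogenic control strain grown at permissive 25 °C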
tim23-1 inh: tim23-1 yeast growth inhibition. S. cerevisiae tim23-1 growth, BacTiter-Glo luminescence, 24 h. 330,000 tested, 1.3% active. inhibition, % at 20 µM;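 active = growth inhibition of the mutant yeast at or above 50%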;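 also: temperature-sensitive mutant grown at 25 °C; plate controls were DMSO-treated mutant yeast for no effect and medium wells lacking yeast for full effect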
tim10-1 inh: growth inhibitors of tim10-1 mutant yeast; 330,000 tested, 2.2% active; AID 463190; inhibition, % at 20 µM; S. cerevisiae tim10-1 ts strain growth, BacTiter-Glo, 24 h;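 active = inhibition of at least 40%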;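 also: mutant grown at 25 °C; 0% = DMSO wells with yeast and 100% = wells holding no yeast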
tim10 confirm: TIM10 yeast growth inhibition, confirmed | 4,600 tested, 63% active | shares compounds with TIM10 inh | S. cerevisiae tim10 strain growth, BacTiter-Glo luminescence, 24 h | inhibition, % at 10 µM;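 active = inhibition of yeast growth at or above a set limit in either of two replicates at 10 µM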;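 also: this counterscreen used the strain with wild-type TIM10; 0% = yeast with DMSO and 100% = medium wells lacking yeast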
Active calls of the source: *; / = no result shown.

SMILES	PfHsp90 set2	SKKanGAS inh	TIM10 inh	tim23-1 inh	tim10-1 inh	tim10 confirm
Cc1cc(C)n(CC(=O)NNC(=O)c2ccc(S(C)(=O)=O)cc2)n1	7	/	-1	1	-2	/
COc1ccccc1-c1cc(C(F)(F)F)nc(S(=O)(=O)CCCC(=O)NCc2ccc(F)cc2)n1	/	-8	50*	9	38	14
CC(C)COC(=O)C(C#N)c1nc2ccccc2nc1N1CCN(Cc2ccc3c(c2)OCO3)CC1 (stereo unspecified)	-9	8	49*	25	35	39*
CC(C)c1ccccc1OCC(O)CN1CCN(S(=O)(=O)c2ccc([N+](=O)[O-])cc2)CC1 (stereo unspecified)	-6	10	40*	39	35	52*
O=C(NCC(c1ccco1)N1CCCCC1)c1cccc(S(=O)(=O)Nc2ccc(F)cc2)c1 (stereo unspecified)	8	/	-4	8	8	/
COc1ccc(CNC(=S)NC(C)CCc2ccccc2)cc1 (stereo unspecified)	0	-7	53*	10	32	21
COc1ccc(CNC(=O)[C@@H](NC(=O)C2CCN(C(=O)[C@@H](N)CC(C)C)CC2)C(C)C)cc1	-2	2	-4	-2	2	/
O=C(CCN1C(=O)/C(=C\c2ccccc2F)SC1=S)N1CCCCC1	-7	0	42*	44	30	18
O=C(C1CCCC1)N1CCN=C1SCc1cccc([N+](=O)[O-])c1	-11	9	23	7	32	/
C[C@H]1CN([C@@H](C)CO)C(=O)Cc2cc(NC(=O)Cc3ccccc3)ccc2O[C@H]1CN(C)C(=O)Nc1cccc2ccccc12	9	/	14	-2	-2	/
O=C(Nc1ccc(NC(=O)c2ccccc2F)cc1)c1cccs1	/	/	45*	47	-18	26
C[C@@H]1C(c2cccc(Cl)c2)=NN(c2ccccc2)[C@H]1C(=O)N1CCOC1=O	-16	/	-1	29	10	/
Cc1cc2c(cc1C)NC(C)CC(=O)N2 (stereo unspecified)	-2	/	/	/	/	/
O=S(=O)(N/N=C1\CCCc2ccccc21)c1ccccc1	8	/	18	31	16	/
CCN(CC)C(=O)N1CCN(S(=O)(=O)c2c(C)cc(C)cc2C)CC1	11	-1	40*	38	28	24
O=C(CCNS(=O)(=O)c1ccccc1)N1CCN(C(c2ccccc2)c2ccccc2)CC1	4	6	-3	30	-2	/
CCCn1c(O)c(/C=C2\C=NN=C2c2ccccc2)sc1=S	/	3	42*	8	39	24
Cc1cc(C)cc(OCc2nnc(SCC(=O)N3CCCCC3)o2)c1	17	-5	-3	14	13	/
FC(F)(F)c1cc(-c2ccccc2)nc(N2CCOCC2)n1	33	14	-5	-7	12	/
O=C1c2ccccc2S(=O)(=O)c2cc(N3CCc4ccccc4C3)ccc21	/	10	44*	37	35	28
O=C(c1ccco1)N(Cc1ccccc1)c1cccc([N+](=O)[O-])c1	12	2	44*	-11	32	31
O=C(c1ccc(Cl)cc1)N1CCN(C(=O)c2ccco2)CC1	15	0	-4	11	-2	/
CCOC(=O)c1cc2c(ccc3ccccc32)oc1=O	-19	-1	47*	26	22	49*
O=C(OCCc1cc2ccccc2c(=O)o1)c1cccc(Br)c1	-3	/	-24	21	7	/
CC(=O)Nc1ccc(S(=O)(=O)N[C@@H](C)C(=O)OCC(=O)c2ccc(C)cc2)cc1	-12	/	9	11	10	/
SMILES	PfHsp90 set2	SKKanGAS inh	TIM10 inh	tim23-1 inh	tim10-1 inh	tim10 confirm
CC(C)(O)c1[nH]c2cc(C(F)(F)F)ccc2c1C(C)(C)O	-4	-5	67*	8	-6	4
COc1cc(C(C)=NNC(=O)c2ccncc2)ccc1O	0	/	/	/	/	/
O=C(C#Cc1ccccc1)c1cccc([N+](=O)[O-])c1	152*	-3	72*	17	-63	70*
COc1ccc(OCC(=O)NNC(=O)C(=O)Nc2cc(OC)ccc2OC)cc1	-8	-3	-2	3	5	/
O=[N+]([O-])c1ccc(N2CCN(c3cccc(Cl)c3)CC2)cn1	-14	8	-23	-5	-8	/
O=C(Nc1ccc(S(=O)(=O)N2CCCCC2)cc1)c1ccccc1Cl	/	2	45*	26	37	39*
